According to PubChem BioAssay AID1347076 (National Center for Advancing Translational Sciences (NCATS), 2019):
Screen size: about 400,000 compounds; about 13,000 (3.2%) were called active. Where a call stands in place of a potency, no number is given. Not shown: some 18% with an inconclusive outcome. Calls come from the whole dose curve; as a rule, active = well fitted cell-killing curve with a large enough effect; inconclusive = small, poorly fitted or top-dose-only effect, or effect the other way; inactive = flat fitted curve, though single readings scatter. For the sample, actives were picked, then their nearest neighbours and some compounds at random.

test: qHTS assay for MDR1-selective chemotherapeutics: Primary screen using the drug-selected MDR subline cells KB-V1; settings: KB-V1 MDR cells viability, CellTiter-Glo, 72 h; series mostly up to 46.1 µM; note: nearly all actives have a fitted effect of over 60% in size
Method in brief: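 Following 72 h at 37 degrees C with compound, KB-V1 cell viability was read by CellTiter-Glo luminescence, medium being phenol-red-free DMEM plus 10% FBS; concentration-response parameters came from normalized, curve-fitted qHTS data.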
Potency is the fitted concentration of half-maximal effect.

| SMILES | Potency |
| --- | --- |
| CCOc1ccc(NC(=O)Nc2ccc(N(C)C(C)=O)cc2)cc1 | inactive |
| CCCCNC(=O)CSc1nc2ccc(NC(=O)CSc3nnc(COc4ccccc4C)n3C)cc2s1 | inactive |
| Cc1ccc(NC(=O)c2cc3ccccc3o2)cc1 | inactive |
| COc1ccc(Cl)cc1-c1cc(C(=O)Nc2cc(OC)c(OC)c(OC)c2)[nH]n1 | inactive |
| Cc1ccccc1NC(=O)NNC(=O)OC(C)(C)C | inactive |
| CSCCC(NC(=O)c1ccccc1)C(=O)N1CCCCCCC1 (stereo unspecified) | inactive |
| COc1ccc(OC)c(C(=O)c2coc3ccc(O)c(CN4CCOCC4)c23)c1 | 7.31 µM (active) |
| CNC(=S)N/N=C/c1ccc(OCc2ccccc2)c(Br)c1 | inactive |
| CCCC(=O)N1CCC1(C)C(=O)NCc1ccc(SC)cc1 (stereo unspecified) | inactive |
| CC(C)(C)C(=O)CSc1nc2ccccc2o1 | inactive |
| Cc1nc2sc(C)c(C)n2c(=O)c1S(=O)(=O)NCCc1ccc(Cl)cc1 | inactive |
| O=C(CSc1nc2ccccc2c(=O)n1-c1ccc(F)cc1)NC1CC1 | inactive |
| Cc1cccc(C(=O)N2CCc3cc(CNC(=O)Cc4ccc(F)cc4)ccc32)c1 | inactive |
| Cc1cccc(/C=N/NC(=O)CNc2cccc3ccccc23)n1 | 14.6 µM (active) |
| COc1ccc(C(=O)NC2CC(C)(C)Cc3c2cnn3-c2ccccc2C)o1 (stereo unspecified) | 18.4 µM (active) |
| CN(C)c1nc(N)nc(CSc2ccccn2)n1 | inactive |
| Cc1cccc(-n2ccnc2SCC(=O)Nc2cccc3ccccc23)c1C | inactive |
| COc1ccc(-c2nn(-c3ccccc3)cc2C(=O)Nc2nccs2)cc1OC | inactive |
| CCOC(=O)c1cccc(NC(=O)CCc2c(C)nc3ncnn3c2C)c1 | inactive |
| OC(Cc1ccc2ccccc2n1)c1ccc(Cl)c(Cl)c1 (stereo unspecified) | inactive |
| CCOC(=O)C1CCCN(C(=O)c2ccc(N(C)C)cc2)CC1 (stereo unspecified) | inactive |
| Cc1ccc2[nH]c(=O)c(COC(=O)c3ccccn3)cc2c1 | 16.4 µM (active) |

| SMILES | Potency |
| --- | --- |
| CCC(C)N(c1ccc(/C=C/c2ccnc3ccccc23)cc1)C(C)CC (stereo unspecified) | inactive |
| COc1ccc(C)cc1NC(=O)NCc1ccccn1 | inactive |
| Cc1nc(CNS(=O)(=O)c2ccc(Oc3ccccc3)cc2)cs1 | 8.2 µM (active) |
| CC1(C(=O)NS(=O)(=O)Cc2cccc(Cl)c2)CCN1C(=O)Cc1ccccc1 (stereo unspecified) | inactive |
| O=C(NC1CC1)c1cccc(Br)c1 | inactive |
| C[C@@H]1CN([C@@H](C)CO)S(=O)(=O)c2ccc(-c3ccc(C(=O)N(C)C)cc3)cc2O[C@@H]1CN(C)Cc1ccccc1C(=O)O | inactive |
| CCCCN(C=O)c1c(CC)nc2c(OCCC3CCCCC3)cccn12 | inactive |
| COc1ccc(NC(=O)CCC(=O)N2CCN(S(=O)(=O)c3ccc(C)cc3)CC2)c(OC)c1 | inactive |
| CCOc1ccc(CNCc2c(C(=O)O)c(C)n(Cc3cccc(OC)c3)c2C)cc1OC | inactive |
| CCn1c(Cc2ccccc2)nnc1SCC(=O)Nc1ccccc1 | 20.6 µM (active) |
| Cc1cc(C)cc(-n2ccnc2SCC(=O)Nc2nc3ccccc3s2)c1 | inactive |
| O=C(c1ccccc1)N1N=C(c2ccccc2O)CC1c1ccc(Br)cc1 (stereo unspecified) | inactive |
| COc1ccc(OC)c(-n2nnc3c(sc4nc(C)c(Br)c(C)c43)c2=O)c1 | inactive |
| COc1ccc(NC(=O)CN2C(=O)CSc3ccc(S(=O)(=O)N4CCC(C)CC4)cc32)cc1 | inactive |
| O=C(O)C1=C/C(=C/C=[N+]2c3cc(O)c(O[C@H]4OC(CO)[C@@H](O)[C@@H](O)[C@@H]4O)cc3C[C@@H]2C(=O)[O-])C[C@H](C(=O)O)N1 (stereo partly specified) | inactive |
| Oc1ccccc1N1CCN(c2ncnc3sc(-c4ccccc4)cc23)CC1 | inactive |
| O=C(Nc1nnc(-c2ccc(Cl)cc2)o1)c1ccccc1Br | 6.51 µM (active) |
| O=c1[nH]c(CCl)nc2cc(-c3ccc(Cl)cc3)sc12 | 16.4 µM (active) |
| Cc1cccc(CSc2nnc(Cn3c(=O)sc4ccccc43)n2C)c1 | inactive |
| COc1ccc(C(=O)N[C@H](C(=O)NCc2ccccc2)C(C)C)cc1 | inactive |
| Cn1c(=O)n(CCc2ccccc2)c(=O)c2c1nc1n2CCCN1c1ccccc1 | inactive |
| CC(=O)c1ccc(OCC(=O)N(C)C2CCS(=O)(=O)C2)cc1 (stereo unspecified) | inactive |

| SMILES | Potency |
| --- | --- |
| O=C(CCCN1C(=O)c2cccc3cccc(c23)C1=O)N1CCN(Cc2ccc3c(c2)OCO3)CC1 | inactive |
| CNC(=S)N/N=C/c1cn(Cc2ccc(C)cc2)c2ccccc12 | 16.4 µM (active) |
| O=C(CCc1ccc(S(=O)(=O)N2CCOCC2)cc1)Nc1ccc2ccccc2c1 | 16.4 µM (active) |
| N=c1c2c3c(sc2nc2n1CCCCC2)CCCC3 | inactive |
| O=S(=O)(Nc1ccccn1)c1cccc(S(=O)(=O)c2ccc(Cl)cc2)c1 | inactive |
| COc1ccc(C(=O)Nc2ccccc2C(=O)N2CCN(c3ccccc3)CC2)cc1 | inactive |
| CCc1ccc(NC(=O)Cn2nc(C)c([N+](=O)[O-])c2C)cc1 | inactive |
| Fc1ccc2[nH]c3c(N4CCSCC4)ncnc3c2c1 | 3.26 µM (active) |
| O=c1oc(/C=C/c2ccccc2)nc2ccccc12 | inactive |
| C/C(=N\N)c1c(-c2ccccc2)c2cc(Br)ccc2[nH]c1=O | inactive |
| O=[N+]([O-])c1ccc(N2CCSCC2)cc1O | inactive |
| CCC(C)CN1C(=O)CN(S(C)(=O)=O)CC1(C)C(=O)Nc1ccc2c(c1)OCCO2 (stereo unspecified) | inactive |
| CC(C)C1CC2=C(C(=O)OC(C)(C)O2)C(c2ccc(F)cc2)O1 (stereo unspecified) | inactive |
| CCC(=O)NCc1cc(-c2nn(C)c(=O)c3ccccc23)ccc1OC | inactive |
| CC(NS(=O)(=O)c1ccc(Br)cc1)C(=O)NCC1CCCO1 (stereo unspecified) | inactive |
| CCc1c(-c2ccc(F)cc2)ncn1Cc1cccc(-c2ccccc2)c1 | 23.1 µM (active) |
| O=[N+]([O-])c1ccc(NS(=O)(=O)c2ccccc2)c(Cl)c1 | 23.1 µM (active) |
| CCOC(=O)C1CCC(CN(Cc2ccc(OC)cc2)S(=O)(=O)c2ccc(F)c(C(=O)Nc3cc(C)ccc3C)c2)CC1 (stereo unspecified) | inactive |
| CCN(CC)CCNc1ncnc2c1cnn2-c1cc(Cl)ccc1C | inactive |
| Cn1c(=O)c2c(SCC(=O)NCC3CCCO3)nc(-c3ccccc3F)nc2n(C)c1=O (stereo unspecified) | inactive |
| CCCCC(=O)N(C)c1c(CC)nc2c(OCc3ccc(Cl)cc3Cl)cccn12 | 16.4 µM (active) |
| COc1cc(Br)cc2cc(S(=O)(=O)c3ccccc3)c(=O)oc12 | inactive |
